Hit rate of the full screen: of about 5,500 compounds, about 2,000 (36%) were called active. Roughly 18% stayed inconclusive and do not appear here. No stated cut-off is given here; in the data, active means normalized growth mostly below about 0.91 (no sharp cut-off); inconclusive means no clear call, values can overlap the other calls; inactive means mostly above about 0.92. The list shows a part of the results.
Assay: chemical genetic growth profiling, strain panel (AID 1159580);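 further: tested at 20 µM; growth read once vehicle control cultures reached saturation at 30 °C; 1 = growth at the plate median or of vehicle wells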
Settings: growth OD
[1] = S. cerevisiae deletion strains, locus YDR150W, strain NUM1, stronger effect = lower value
[2] = S. cerevisiae deletion strains, locus YGR078C, strain PAC10, stronger effect = lower value
[3] = S. cerevisiae deletion strains, locus YJR075W, strain HOC1, stronger effect = lower value
[4] = S. cerevisiae deletion strains, locus YMR263W, strain SAP30, stronger effect = lower value
[5] = S. cerevisiae deletion strains, locus YMR307W, strain GAS1, stronger effect = lower value
[6] = S. cerevisiae deletion strains, locus YNL153C, strain GIM3, stronger effect = lower value
[7] = S. cerevisiae deletion strains, locus YPL055C, strain LGE1, stronger effect = lower value

Measured: normalized growth

COc1ccc(CCNC(=S)NCCc2ccc(OC)c(OC)c2)cc1OC
inactive: S. cerevisiae deletion strains, locus YAL013W, strain DEP1, stronger effect = lower value 0.998 | S. cerevisiae deletion strains, locus YBR229C, strain ROT2, stronger effect = lower value 0.988 | S. cerevisiae deletion strains, locus YCL061C, strain MRC1, stronger effect = lower value 0.993 | S. cerevisiae deletion strains, locus YDL101C, strain DUN1, stronger effect = lower value 0.989 | [1] 0.985 | S. cerevisiae deletion strains, locus YEL061C, strain CIN8, stronger effect = lower value 0.987 | [2] 0.981 | S. cerevisiae deletion strains, locus YHR030C, strain SLT2, stronger effect = lower value 1 | S. cerevisiae deletion strains, locus YHR087W, strain rtc3, stronger effect = lower value 0.979 | S. cerevisiae deletion strains, locus YJL187C, strain SWE1, stronger effect = lower value 0.994 | S. cerevisiae deletion strains, locus YJR043C, strain POL32, stronger effect = lower value 0.993 | [3] 1.04 | S. cerevisiae deletion strains, locus YLR039C, strain RIC1, stronger effect = lower value 1.04 | S. cerevisiae deletion strains, locus YLR058C, strain SHM2 (second series), stronger effect = lower value 1 | S. cerevisiae deletion strains, locus YLR085C, strain ARP6, stronger effect = lower value 1.02 | S. cerevisiae deletion strains, locus YLR262C, strain YPT6, stronger effect = lower value 1.02 | S. cerevisiae deletion strains, locus YML094W, strain GIM5, stronger effect = lower value 0.981 | S. cerevisiae deletion strains, locus YMR219W, strain ESC1, stronger effect = lower value 1 | [4] 1.06 | [5] 1.06 | S. cerevisiae deletion strains, locus YNL128W, strain TEP1, stronger effect = lower value 1.02 | [6] 0.992 | S. cerevisiae deletion strains, locus YNL298W, strain CLA4 (second series), stronger effect = lower value 1.01 | S. cerevisiae deletion strains, locus YNL322C, strain KRE1, stronger effect = lower value 0.992 | S. cerevisiae deletion strains, locus YNR030W, strain Alg12, stronger effect = lower value 1 | [7] 0.982 | S. cerevisiae deletion strains, locus YPL241C, strain CIN2, stronger effect = lower value 1.08 | S. cerevisiae deletion strains, locus YPR135W, strain CTF4, stronger effect = lower value 1.05 | S. cerevisiae strains, strain wild type, stronger effect = lower value 1.01

COc1ccc(CCN(C)CCc2ccc(OC)c(OC)c2)cc1OC
inactive: S. cerevisiae deletion strains, locus YAL040C, strain CLN3, stronger effect = lower value 1.08 | S. cerevisiae deletion strains, locus YCL061C, strain MRC1 (second series), stronger effect = lower value 0.998 | [1] 1.01 | S. cerevisiae deletion strains, locus YDR363W, strain ESC2, stronger effect = lower value 1.01 | S. cerevisiae deletion strains, locus YER002W, strain NOP16, stronger effect = lower value 1.01 | [2] 0.992 | [3] 0.983 | [4] 0.999 | [5] 0.998 | [6] 1.03 | S. cerevisiae deletion strains, locus YNL175C, strain NOP13, stronger effect = lower value 1.02 | S. cerevisiae deletion strains, locus YNL197C, strain WHI3, stronger effect = lower value 1.01 | S. cerevisiae deletion strains, locus YNL224C, strain SQS1, stronger effect = lower value 1.01 | S. cerevisiae deletion strains, locus YOR083W, strain WHI5 (second series), stronger effect = lower value 1.02 | [7] 0.985

Reference: PubChem BioAssay AID1159580 (chemical genetic matrix, 2015)
